# About 7,900 targets were measured; listed, in parts, are those with a hit and a random draw of the rest. About 0.6% of all pairs of compound and target were hits. A number with no mark means an inactive call.
# Tests used:
# Test in all cases: log2 fold change, soluble protein after heating vs DMSO (PISA); higher = thermal stabilisation; K562 cells, 10 uM, 30 min; active = over 0.2 and 3.5 SD of the protein, either way, in both replicates (recomputed)
# [1] = compound: CC[C@@H]1C(=O)N(C)c2cnc(Nc3ccc(C(=O)NC4CCN(C)CC4)cc3OC)nc2N1C1CCCC1
# Method in brief: (§1)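 Soluble protein was defined as the supernatant after 21,000xg for 90 min. It came from K562 cells at 2×10^6 cells/mL given 10 μM compound for 30 min, heated in aliquots for 3 min across 48°C-58°C, pooled, and extracted in PBS with 0.5% NP-40 at 4°C, and was quantified by TMTpro 16plex LC-MS/MS with equalised channel sums. Thermal stability against control samples, from duplicates, is reported as log2 fold change.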
# volasertib = compound: CC[C@@H]1C(=O)N(C)c2cnc(Nc3ccc(C(=O)N[C@H]4CC[C@H](N5CCN(CC6CC6)CC5)CC4)cc3OC)nc2N1C(C)C [volasertib]
# Method in brief: as §1
# epoxomicin = compound: CC[C@H](C)[C@@H](C(=O)N[C@@H]([C@@H](C)O)C(=O)N[C@@H](CC(C)C)C(=O)[C@]1(CO1)C)NC(=O)[C@H]([C@@H](C)CC)N(C)C(=O)C [epoxomicin]
# Method in brief: as §1
# [2] = compound: CCn1c(C(=O)N(C2CC2)C2CC2)cc2c3c(ncn3C)c(Nc3cc(C)n(C)n3)nc21
# Method in brief: as §1
# rosiglitazone = compound: CN(CCOC1=CC=C(C=C1)C[C@H]2C(=O)NC(=O)S2)C3=CC=CC=N3 (racemic) [rosiglitazone]
# Method in brief: as §1
# [3] = compound: CC[C@H](C)N1C=C(C2=C(C=C(C=C21)C3=CN=C(C=C3)N4CCNCC4)C(=O)NCC5=C(C=C(NC5=O)C)C)C
# Method in brief: as §1
# [4] = compound: CCn1cc(-c2ccnc3[nH]c(-c4cccc(CN(C)C)c4)cc23)c(-c2ccc(NC(=O)N(C)C)cc2)n1
# Method in brief: as §1
# [5] = compound: CN(C)CC(=O)Nc1ccc2[nH]c(=O)c3ccccc3c2c1
# Method in brief: as §1
# [6] = compound: CN1C2=C(C3=C1C(=O)N(N=C3)CC4=CC(=CC=C4)N)SC(=C2)S(=O)C
# Method in brief: as §1
# [7] = compound: CN1CCC(CNc2ccc3ncc(-c4cccc(OC(F)(F)F)c4)n3n2)CC1
# Method in brief: as §1
# Sequence of UniProt O43432 (O43432 whole entry, looked up): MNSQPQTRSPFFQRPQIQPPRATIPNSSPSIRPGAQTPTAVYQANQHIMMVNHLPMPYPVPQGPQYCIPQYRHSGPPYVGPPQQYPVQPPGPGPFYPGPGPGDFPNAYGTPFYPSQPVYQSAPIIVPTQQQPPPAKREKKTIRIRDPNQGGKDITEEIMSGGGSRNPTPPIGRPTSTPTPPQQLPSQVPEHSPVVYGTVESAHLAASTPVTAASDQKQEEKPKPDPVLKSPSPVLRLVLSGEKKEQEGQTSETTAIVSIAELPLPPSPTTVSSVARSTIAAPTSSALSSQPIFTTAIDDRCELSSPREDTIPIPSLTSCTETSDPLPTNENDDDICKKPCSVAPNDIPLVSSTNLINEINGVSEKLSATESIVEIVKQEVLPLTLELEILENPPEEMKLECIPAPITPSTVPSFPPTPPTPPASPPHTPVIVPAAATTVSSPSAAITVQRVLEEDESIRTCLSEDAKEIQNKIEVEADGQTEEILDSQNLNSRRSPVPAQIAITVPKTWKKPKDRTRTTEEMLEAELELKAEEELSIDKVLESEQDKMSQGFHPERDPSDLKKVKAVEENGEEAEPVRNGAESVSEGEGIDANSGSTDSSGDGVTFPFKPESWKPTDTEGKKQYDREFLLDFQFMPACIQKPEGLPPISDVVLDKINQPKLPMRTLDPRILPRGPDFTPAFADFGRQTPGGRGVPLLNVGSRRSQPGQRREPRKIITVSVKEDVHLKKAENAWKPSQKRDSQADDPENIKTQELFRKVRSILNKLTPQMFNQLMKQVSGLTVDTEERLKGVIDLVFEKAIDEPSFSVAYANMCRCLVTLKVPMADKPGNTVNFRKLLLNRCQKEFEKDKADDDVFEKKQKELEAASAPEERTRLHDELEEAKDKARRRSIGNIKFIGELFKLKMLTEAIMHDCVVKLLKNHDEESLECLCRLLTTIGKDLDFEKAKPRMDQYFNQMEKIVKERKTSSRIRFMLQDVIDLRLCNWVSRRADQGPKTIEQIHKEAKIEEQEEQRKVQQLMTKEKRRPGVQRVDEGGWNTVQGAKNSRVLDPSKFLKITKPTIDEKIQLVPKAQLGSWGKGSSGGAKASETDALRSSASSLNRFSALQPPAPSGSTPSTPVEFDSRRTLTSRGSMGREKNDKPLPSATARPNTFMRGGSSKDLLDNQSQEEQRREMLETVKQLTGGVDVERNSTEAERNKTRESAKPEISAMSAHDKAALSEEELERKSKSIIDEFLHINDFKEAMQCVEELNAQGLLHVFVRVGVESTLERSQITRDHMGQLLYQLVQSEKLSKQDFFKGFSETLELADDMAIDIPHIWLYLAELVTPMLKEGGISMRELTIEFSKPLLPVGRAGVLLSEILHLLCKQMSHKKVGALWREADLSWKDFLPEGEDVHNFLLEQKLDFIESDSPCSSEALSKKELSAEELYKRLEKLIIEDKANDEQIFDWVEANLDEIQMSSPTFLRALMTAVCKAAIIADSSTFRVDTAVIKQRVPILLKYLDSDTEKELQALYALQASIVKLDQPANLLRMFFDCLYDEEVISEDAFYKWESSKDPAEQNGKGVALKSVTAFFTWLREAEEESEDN
# Sequence of UniProt P32519 (P32519 whole entry, looked up): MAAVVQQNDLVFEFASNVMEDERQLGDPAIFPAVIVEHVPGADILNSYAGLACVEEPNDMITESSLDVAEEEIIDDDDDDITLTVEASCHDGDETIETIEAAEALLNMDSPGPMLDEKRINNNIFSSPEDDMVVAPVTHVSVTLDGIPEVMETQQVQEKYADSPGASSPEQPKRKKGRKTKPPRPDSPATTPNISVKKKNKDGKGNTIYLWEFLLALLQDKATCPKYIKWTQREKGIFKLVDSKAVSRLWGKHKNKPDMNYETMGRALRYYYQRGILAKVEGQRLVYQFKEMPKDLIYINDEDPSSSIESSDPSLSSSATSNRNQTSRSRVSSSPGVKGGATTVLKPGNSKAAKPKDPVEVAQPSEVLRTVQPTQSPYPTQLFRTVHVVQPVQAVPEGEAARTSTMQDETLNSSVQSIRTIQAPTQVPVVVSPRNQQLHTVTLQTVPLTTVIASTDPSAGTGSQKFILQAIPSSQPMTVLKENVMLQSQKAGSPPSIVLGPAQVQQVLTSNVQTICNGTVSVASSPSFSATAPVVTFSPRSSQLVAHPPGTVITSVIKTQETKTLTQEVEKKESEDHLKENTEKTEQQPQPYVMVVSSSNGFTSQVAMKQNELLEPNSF
# Sequence of UniProt Q13409 (Q13409 whole entry, looked up): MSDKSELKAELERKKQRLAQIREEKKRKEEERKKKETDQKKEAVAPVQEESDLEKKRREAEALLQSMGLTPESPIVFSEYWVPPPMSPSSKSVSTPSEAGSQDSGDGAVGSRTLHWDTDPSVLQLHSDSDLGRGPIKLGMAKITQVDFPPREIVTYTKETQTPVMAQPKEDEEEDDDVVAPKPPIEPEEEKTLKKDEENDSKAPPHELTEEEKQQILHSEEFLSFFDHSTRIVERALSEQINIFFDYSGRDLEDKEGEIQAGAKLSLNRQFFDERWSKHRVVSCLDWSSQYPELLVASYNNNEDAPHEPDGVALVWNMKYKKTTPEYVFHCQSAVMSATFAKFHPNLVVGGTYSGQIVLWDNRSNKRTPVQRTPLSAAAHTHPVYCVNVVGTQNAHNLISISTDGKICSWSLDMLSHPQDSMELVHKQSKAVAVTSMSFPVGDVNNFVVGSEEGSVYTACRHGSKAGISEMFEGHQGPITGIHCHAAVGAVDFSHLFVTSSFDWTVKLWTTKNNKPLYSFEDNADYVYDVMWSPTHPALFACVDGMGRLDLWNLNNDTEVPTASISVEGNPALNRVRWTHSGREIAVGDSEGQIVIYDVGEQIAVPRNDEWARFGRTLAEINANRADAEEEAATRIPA
# Sequence of UniProt Q9BPY3 (Q9BPY3 whole entry, looked up): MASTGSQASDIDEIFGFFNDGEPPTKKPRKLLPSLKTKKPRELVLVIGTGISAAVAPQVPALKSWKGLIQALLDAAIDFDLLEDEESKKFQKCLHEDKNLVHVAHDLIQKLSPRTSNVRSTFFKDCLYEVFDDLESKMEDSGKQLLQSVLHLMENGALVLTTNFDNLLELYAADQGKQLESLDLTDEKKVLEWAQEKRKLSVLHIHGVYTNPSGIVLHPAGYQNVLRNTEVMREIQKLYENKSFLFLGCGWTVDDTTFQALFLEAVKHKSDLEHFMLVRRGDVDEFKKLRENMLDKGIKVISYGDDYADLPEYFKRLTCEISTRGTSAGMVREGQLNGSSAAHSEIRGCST
# Sequence of UniProt Q9H4H8 (Q9H4H8 whole entry, looked up): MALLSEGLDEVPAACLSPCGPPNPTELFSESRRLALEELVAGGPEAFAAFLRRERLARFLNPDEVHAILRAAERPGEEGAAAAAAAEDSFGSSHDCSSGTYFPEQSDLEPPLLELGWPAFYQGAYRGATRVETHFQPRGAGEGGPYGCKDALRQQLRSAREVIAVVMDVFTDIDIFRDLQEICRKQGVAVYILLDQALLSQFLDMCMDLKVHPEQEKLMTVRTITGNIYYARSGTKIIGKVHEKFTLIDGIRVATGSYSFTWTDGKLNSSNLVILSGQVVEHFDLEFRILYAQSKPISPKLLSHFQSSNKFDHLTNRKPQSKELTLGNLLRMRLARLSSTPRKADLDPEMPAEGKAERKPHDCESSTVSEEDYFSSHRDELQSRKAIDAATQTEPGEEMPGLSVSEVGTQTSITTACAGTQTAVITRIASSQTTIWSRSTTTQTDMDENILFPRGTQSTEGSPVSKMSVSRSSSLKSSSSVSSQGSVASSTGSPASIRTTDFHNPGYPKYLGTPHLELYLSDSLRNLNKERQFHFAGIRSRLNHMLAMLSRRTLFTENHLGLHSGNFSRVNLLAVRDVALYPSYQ
# Sequence of UniProt Q96PV7 (Q96PV7 whole entry, looked up): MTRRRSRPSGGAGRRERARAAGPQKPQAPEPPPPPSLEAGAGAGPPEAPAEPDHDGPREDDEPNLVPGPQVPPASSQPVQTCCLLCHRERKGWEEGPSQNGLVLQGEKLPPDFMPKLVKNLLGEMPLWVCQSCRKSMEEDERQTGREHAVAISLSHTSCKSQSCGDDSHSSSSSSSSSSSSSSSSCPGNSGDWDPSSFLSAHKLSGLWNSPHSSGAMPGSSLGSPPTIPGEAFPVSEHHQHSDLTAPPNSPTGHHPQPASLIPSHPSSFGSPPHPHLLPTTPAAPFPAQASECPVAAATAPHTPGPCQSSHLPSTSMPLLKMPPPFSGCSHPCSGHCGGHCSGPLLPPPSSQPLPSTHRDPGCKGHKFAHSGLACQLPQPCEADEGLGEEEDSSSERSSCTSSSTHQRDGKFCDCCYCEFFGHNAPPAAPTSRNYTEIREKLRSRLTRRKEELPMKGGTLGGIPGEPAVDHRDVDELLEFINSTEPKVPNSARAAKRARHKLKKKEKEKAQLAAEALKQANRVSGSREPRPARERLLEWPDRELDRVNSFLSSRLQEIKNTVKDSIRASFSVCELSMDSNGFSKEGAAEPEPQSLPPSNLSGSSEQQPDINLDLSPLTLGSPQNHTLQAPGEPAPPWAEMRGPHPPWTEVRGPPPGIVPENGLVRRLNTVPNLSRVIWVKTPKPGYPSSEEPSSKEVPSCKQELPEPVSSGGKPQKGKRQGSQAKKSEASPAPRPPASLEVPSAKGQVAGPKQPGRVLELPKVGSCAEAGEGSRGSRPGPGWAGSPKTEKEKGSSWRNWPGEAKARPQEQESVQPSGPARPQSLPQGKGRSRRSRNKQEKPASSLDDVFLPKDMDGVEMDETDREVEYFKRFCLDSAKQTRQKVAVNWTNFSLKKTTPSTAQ
# Sequence of UniProt Q8TCE6 (Q8TCE6 whole entry, looked up): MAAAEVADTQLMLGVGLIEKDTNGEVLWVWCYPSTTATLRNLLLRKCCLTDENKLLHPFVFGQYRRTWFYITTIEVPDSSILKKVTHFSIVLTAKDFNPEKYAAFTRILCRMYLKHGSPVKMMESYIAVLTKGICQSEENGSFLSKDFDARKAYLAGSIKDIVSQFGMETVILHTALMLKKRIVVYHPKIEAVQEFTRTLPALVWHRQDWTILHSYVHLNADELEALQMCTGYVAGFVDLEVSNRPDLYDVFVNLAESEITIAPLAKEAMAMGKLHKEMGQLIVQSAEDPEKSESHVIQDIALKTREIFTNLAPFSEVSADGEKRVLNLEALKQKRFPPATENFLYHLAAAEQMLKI
Target,log2 fold change [1],log2 fold change (volasertib),log2 fold change (epoxomicin),log2 fold change [2],log2 fold change (rosiglitazone),log2 fold change [3],log2 fold change [4],log2 fold change [5],log2 fold change [6],log2 fold change [7]
DYNC1I2 isoform 2 (UniProt Q13409),0.012,0.045,-0.06,0.086,-0.022,–,–,–,–,–
CTSA (UniProt P10619),-1.24 (active),-1.57 (active),-0.003,-0.031,-0.017,-0.037,0.018,0.011,-0.007,-1.44 (active)
ELF1 (UniProt P32519),0.116,-0.516,0.117,-0.161,–,0.185,–,–,0.027,–
CTNNBL1 (UniProt Q8WYA6),-0.362,-1.24 (active),–,–,0.072,–,–,0.012,–,–
EEF2K (UniProt O00418),-0.046,-0.395,0.093,0.102,–,–,0.028,0.096,–,-0.188
EIF4G3 isoform 3 (UniProt O43432),-0.074,-0.165,–,0.012,0.019,0.007,–,0.039,0.021,–
DENND10 (UniProt Q8TCE6),-0.041,-0.241,-0.041,-0.048,0.007,0.121,–,0.076,-0.031,–
DNAH5 (UniProt Q8TE73),0.042,0.01,-0.052,-0.015,-0.044,-0.079,-0.009,-0.031,0.029,0.03
EEF1A1 (UniProt P68104),-0.19,0.098,0.148,0.021,-0.326,0.131,–,0.165,-0.121,–
DCTN1 isoform 4 (UniProt Q14203),0.01,-0.1,0.02,-0.157,0.086,0.078,-0.024,0.052,0.149,-0.096
CYB561A3 isoform 2 (UniProt Q8NBI2),-0.058,0.103,–,-0.007,0.052,-0.089,-0.241,–,-0.021,0.032
DAXX (UniProt Q9UER7),0.018,-0.006,–,-0.111,0.047,0.204,-0.102,-0.077,-0.093,0.027
CYP24A1 (UniProt Q07973),0.252,0.379,–,-0.126,-0.205,-0.209,0.065,-0.175,0.288,0.198
FAM193B (UniProt Q96PV7),0.126,0.092,-0.033,–,0.027,–,–,-0.442,0.247,–
DSN1 (UniProt Q9H410),-0.218,-0.418 (active),-0.004,-0.107,-0.086,-0.034,–,0.007,-0.008,–
DTWD1 (UniProt Q8N5C7),-0.081,-0.196,-0.054,0.018,0.057,-0.07,-0.033,0.036,-0.046,0.089

Target,log2 fold change [1],log2 fold change (volasertib),log2 fold change (epoxomicin),log2 fold change [2],log2 fold change (rosiglitazone),log2 fold change [3],log2 fold change [4],log2 fold change [5],log2 fold change [6],log2 fold change [7]
EIF2AK3 (UniProt Q9NZJ5),0.322,-0.114,0.033,-0.295,-0.308,0.357,0.106,–,0.14,-0.017
ELAC1 (UniProt Q9H777),-0.067,0.055,-0.002,-0.073,–,0.046,-0.488 (active),0,0.079,-0.227
EEF1B2 (UniProt P24534),-0.171,-0.343 (active),-0.034,-0.015,0.008,0.056,0.007,0.016,0.03,-0.065
DNAJC24 (UniProt Q6P3W2),-0.318,-0.244,0.034,0.049,-0.01,0.029,–,-0.027,-0.284,–
DOLPP1 (UniProt Q86YN1),-0.062,-0.008,–,-0.129,-0.034,-0.052,–,0.133,–,–
FAM241A (UniProt Q8N8J7),-0.026,0.007,–,0.057,0.011,-0.002,0.037,-0.093,0.059,0.08
FAM118B (UniProt Q9BPY3),-0.087,-0.445 (active),0.036,-0.008,0.026,0.035,-0.067,0.11,–,-0.373 (active)
DTYMK (UniProt P23919),0.044,0.171,0.039,-0.053,0.056,-0.03,-0.245 (active),0.01,-0.04,-0.037
DNAH11 (UniProt Q96DT5),0.234,0.426,-0.157,0.063,-0.047,-0.029,0.176,-0.111,0.298,-0.424
FAM83D (UniProt Q9H4H8),-0.097,-0.139,-0.082,-0.074,0.081,0,-0.115,0.085,0.006,0.042
EEF1AKNMT (UniProt Q8N6R0),-0.082,-0.564 (active),0.012,-0.038,0.022,0.111,0.134,0.092,0.075,-0.095
FAM118A (UniProt Q9NWS6),-0.812 (active),-0.54,0.118,–,-0.02,0.136,-0.075,0.222,-0.007,-0.142
EXOSC10 (UniProt Q01780),-0.048,0.087,-0.098,-0.098,-0.145,–,-0.222,-0.169,0.029,-0.003
EIF4E isoform 2 (UniProt P06730),-0.012,-0.044,0.053,-0.01,-0.017,0.021,-0.061,0.036,-0.146,0.199
CTSC (UniProt P53634),-0.419 (active),-0.946 (active),0.023,0.015,-0.047,-0.034,-0.032,0.146,-0.015,-0.433 (active)

# From the supplement of paper PMC10849652
